Screens from PubChem.
DAX1 inh-1: blocks DAX1 repression of SF-1 activated StAR promoter; inhibition, % at 6.8 µM; AID 652010; 370,000 compounds, 1.1% hits; HEK293T StAR-luciferase reporter, SF-1/DAX-1 repression relief;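 active = inhibition above the mean over all tested compounds plus 3 SD, cut at about 3.6% in these data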;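 note: 0% = DAX-1 cells with DMSO and 100% = cells lacking DAX-1 with DMSO; higher inhibition means more luminescence from relief of DAX-1 repression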
ssDAF12 agonist: activators of S. stercoralis DAF-12 nuclear receptor; HEK293 ssDAF-12/GRIP1 lit1-tk-luc reporter, luminescence; % of 3 µM dafachronic acid response; activation, % at 6.8 µM; 370,000 compounds, 1% hits;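 active = activation above the mean over all tested compounds plus 3 SD, cut at about 0.9% in these data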;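 note: 0% = DMSO-only wells and 100% = 3 µM delta7-dafachronic acid wells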
DAX1 inh-2: NR0B1 (DAX1) inhibition | HEK293 Gal4-DAX1 luciferase reporter, luminescence | inhibition, % at 6.75 µM | P51843 | 340,000 compounds, 0.99% hits;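 active = inhibition above the mean over all tested compounds plus 3 SD, cut at about 4.2% in these data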;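 note: 0% = DAX1-transfected cells with DMSO and 100% = empty-vector control cells with DMSO; inhibition shows as a rise in luminescence from relieved DAX1 repression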
Target sequence (P51843 207-470 limits assumed): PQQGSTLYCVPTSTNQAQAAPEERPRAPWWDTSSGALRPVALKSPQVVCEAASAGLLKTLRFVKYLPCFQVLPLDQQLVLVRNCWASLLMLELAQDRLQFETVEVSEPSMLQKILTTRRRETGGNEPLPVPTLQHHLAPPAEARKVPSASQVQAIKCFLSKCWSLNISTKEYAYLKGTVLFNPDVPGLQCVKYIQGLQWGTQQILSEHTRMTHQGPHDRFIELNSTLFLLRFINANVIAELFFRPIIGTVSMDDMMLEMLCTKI
hgDAF12 agonist: hgDAF-12 agonism, primary luciferase screen. HEK293 GAL4-hgDAF12 UAS-luciferase reporter, agonist luminescence; normalized to butyrate control. AID 687014. activation, % at 6.8 µM. 370,000 compounds, 1.8% hits;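 active = activation above a cutoff set at the mean of all screened compounds plus 3 SD, cut at about 10% in these data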;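 note: 0% = DMSO wells and 100% = sodium butyrate wells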
hcDAF12 agonist: activators of H. contortus DAF-12 nuclear receptor; HEK293 hcDAF-12 lit1-tk-luc reporter, luminescence; 0% DMSO, 100% Δ7-dafachronic acid; activation, % at 6.8 µM; 370,000 compounds, 1.4% hits; AID 652067;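 active = activation above the mean of all tested compounds plus 3 SD, cut at about 5.5% in these data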;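 note: 100% = response to 3 µM Δ7-dafachronic acid high control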
Active calls of the source: *; / = no result shown. Hits are enriched below; roughly 4.1% of the tested compounds scored in any of these assays.

SMILES | DAX1 inh-1 | ssDAF12 agonist | DAX1 inh-2 | hgDAF12 agonist | hcDAF12 agonist
O=C(c1ccc2c(c1)OCCCO2)c1cccs1 | 2.8 | 0.1 | 2.0 | 10.5* | 4.7
Cc1ccc(-c2nc3ccc(Cl)cn3c2Cc2ccsc2)cc1 | 4.2* | -0.1 | / | 12.8* | 3.4
Cc1cccc(-c2cnc3cccnn23)c1 | 1.7 | -0.8 | / | 6.7 | -2.5
CCCc1nnc(NC(=O)c2cccc(OC)c2)s1 | 4.0* | -0.1 | 2.6 | 12.8* | 1.1
O=C(O)/C=C/C(=O)Nc1ccc2c(c1)C(=O)c1ccccc1C2=O | 2.1 | -0.5 | 0.3 | 12.6* | 5.3
COc1ccc(Cn2cc(CN3CC(N4CCCC4)CS3(=O)=O)nn2)cc1 (stereo not given) | 4.4* | -0.2 | / | 1.6 | -0.2
COC(=O)c1ccc(NN=Nc2ccc(C)cc2)cc1 | 3.2 | 0.7 | -1.8 | 10.8* | 6.0*
COc1ccc(OC)c(C2c3[nH]c4ccccc4c3C[C@H]3C(=O)N(C4CC4)CC(=O)N23)c1 (stereo not given in full) | 0.2 | 0.3 | -0.2 | 1.9 | 5.8*
O=Cc1coc([B-](F)(F)F)c1 | -0.1 | -1.0 | / | -2.9 | 1.0
COc1ccc(OC)c(N(CC(=O)N2CCCC2)S(C)(=O)=O)c1 | 0.1 | -0.8 | 4.5* | 0.2 | -0.1
COc1ccc(NC(=O)c2scc(S(=O)(=O)C(C)C)c2N)cc1 | 2.3 | 1.2* | 2.5 | 10.9* | 4.7
O=c1c2cccc3c2c(nn1CN1CCOCC1)-c1ccccc1-3 | / | / | 2.2 | / | /
Cc1ccc2nc(-c3ccc(NC(=S)NC(=O)CC(C)C)cc3)sc2c1 | 1.0 | -0.1 | 3.4 | 6.3 | 1.1
O=C(Nc1ccc2c(c1)OCCO2)c1cnc2n(c1=O)CCS2 | 3.7* | -0.6 | 1.5 | 8.8 | 4.0
CCOc1ccc(NC(=O)c2ccc(NC(=O)COC(=O)Cc3ccc(OC)cc3)cc2)cc1 | 0.9 | -0.5 | 0.5 | 4.7 | -0.3
COc1ccc(CC(=O)Nc2cc3oc4ccccc4c3cc2OC)cc1 | 1.0 | -0.5 | 1.3 | 12.2* | -0.2
CC(C)CC(CCOCCO)NC(=O)OCc1ccccc1[N+](=O)[O-] (stereo not given) | / | -1.1 | / | 1.2 | 0.1
COc1ccc(-n2ncc(Cl)c(Cl)c2=O)cc1 | -1.7 | -1.3 | / | 0.4 | -1.6
Cc1cnc(NC(=O)CCN2C(=O)C3CCCCC3C2=O)s1 (stereo not given) | 0.3 | -1.3 | 6.7* | 1.6 | -0.8
CC1(C)CC(=O)C2=C(C1)OC(N)=C(C#N)C21C(=O)N2CCCc3cccc1c32 (stereo not given) | -0.6 | 1.0* | 0.1 | -0.8 | 0.0
O=C(CCCc1ccccc1)Nc1nnc(C(F)(F)F)s1 | -0.9 | -1.3 | -1.1 | -3.2 | 0.2
COC(=O)[C@]12C[C@H](CC(=O)NCc3ccc(C)o3)C(=O)N(Cc3ccccc3)C1=C[C@H](C1CCCC1)O[C@@H]2C | -0.1 | -0.7 | / | -2.6 | -1.6
COc1ccc2c(c1)CN1CN(C3CCCC3)S(=O)(=O)CC21 (stereo not given) | -1.0 | -0.5 | / | 4.8 | -1.4
CCOC(=O)c1c(C)[nH]c(C(=O)OCCOc2ccccc2C)c1C | 3.2 | -0.2 | 3.0 | 10.9* | 3.7
Cc1ccc(-n2c(SCc3c(Cl)cccc3Cl)nnc2-c2ccco2)cc1 | -3.0 | -1.8 | / | 3.0 | -2.2
SMILES | DAX1 inh-1 | ssDAF12 agonist | DAX1 inh-2 | hgDAF12 agonist | hcDAF12 agonist
Cc1ccc2oc(=O)c3cc(C(=O)NCCN4CCc5ccccc5C4)sc3c2c1 | 1.0 | -0.7 | 3.0 | 2.6 | 1.6
COC(=O)c1ccc2nc(-c3ccco3)c(Cc3ccccc3OC)n2c1 | -1.9 | 1.3* | / | 6.0 | 2.4
CC1CCN(S(=O)(=O)N2CCCC(C(=O)NCc3ccccc3Cl)C2)CC1 (stereo not given) | -0.6 | -0.3 | -0.1 | -3.8 | -0.8
Cc1nn(Cc2ccccc2)c(Cl)c1/C=N/NC(=O)c1cccnc1 | 0.8 | 14.9* | -1.1 | 0.3 | 0.1
Cc1ccc(CN2CCCCC(NC(=O)c3cccc(C(F)(F)F)c3)C2=O)cc1 (stereo not given) | 0.2 | -0.5 | / | -2.7 | 0.2
COc1ccc(OCc2cc(C(=O)N3CCN(CC4CC4)CC3)no2)c(Cl)c1 | 3.6* | -1.0 | 1.6 | 7.8 | 0.8
CCOc1ccc(C2N(c3ccc(OC)cc3)C(=O)C3CCCN32)cc1OC (stereo not given) | 0.4 | -1.7 | 4.8* | 0.7 | -0.8
C=CCC1(CC=C)CCCN1C(=O)C1CCC(=O)N(CCc2ccccc2)C1 (stereo not given) | 1.1 | -0.2 | 1.6 | 9.8 | 2.2
CCn1c(SCC(=O)Nc2ccccc2-c2ccccc2)nnc1-c1cnccn1 | 0.3 | -0.9 | / | -5.9 | -1.7
CC1CCc2c(sc(NC(=O)c3nc4ncccn4n3)c2C#N)C1 (stereo not given) | -0.1 | -1.3 | 4.4* | 3.7 | -2.4
COC(=O)c1ccc(OC)c(OC2CCCC2)c1 | -0.3 | -0.6 | 6.3* | 0.6 | -0.8
C[C@H](c1ccccc1)N1C[C@@H](COCc2ccccc2)Oc2cc(N3CC[C@@H](O)C3)ccc2S1(=O)=O | 3.9* | -1.5 | / | 3.8 | -1.0
Fc1ccc(N2CCN(C3=Nc4ccccc4Sc4ccccc43)CC2)cc1 | -1.5 | 1.3* | / | -6.7 | -2.0
OC(c1ccccc1)(c1ccccc1)C1CCN(CCCOc2ccc(-c3cccnc3)cc2)CC1 | 0.4 | -1.1 | / | 1.0 | -0.2
O=C(NCc1ccccc1)OCCN1C(=O)CCC12CCC(c1ccccc1)CC2 (stereo not given) | -0.7 | -1.8 | / | -4.5 | -1.2
Cc1cccn2c(=O)c3cc(C(=O)NC(C)c4ccccc4)c(=N)n(CCCn4ccnc4)c3nc12 (stereo not given) | 0.3 | -2.0 | 3.7 | 10.8* | -0.5
Cc1nc(OCC(C)C)c2sc3nc4c(cc3c2n1)COC(C)(C)C4 | 1.0 | -0.9 | / | 5.2 | 1.2
O=C(NC1CCCCCC1)c1ccc(CN2CCOCC2)cc1 | 1.4 | -0.2 | 4.6* | 8.3 | 2.8
COc1cc(-c2nc3ccc(N4CCN(C)CC4)cc3[nH]2)cc(OC)c1OC | 2.7 | 0.3 | 0.6 | 3.0 | 0.7
Cc1c(O)ccc(C(=O)COc2ccc(F)cc2)c1O | 1.0 | -0.9 | 2.6 | 11.7* | 1.4
S=C(NCc1ccco1)Nc1ccc(Cl)cc1Cl | 0.2 | -0.9 | 0.0 | 5.7 | 0.1
CNc1nc(-c2ccc3c(c2)CCN3C(=O)c2ccc(F)cc2)cs1 | -0.9 | -1.7 | 0.4 | 1.0 | -1.4
C=CCC12C=C(OC)C(=O)C(C1=O)C(c1ccc(OC)cc1)C2C (stereo not given) | 0.1 | -1.1 | / | 3.2 | 0.8
CN(CCc1ccccn1)C(=O)c1ccc2c(c1)ncn2C1CCCCC1 | -0.4 | -1.4 | / | 3.1 | 1.2
O=C1C(=NO)CCc2ccccc21 | -2.1 | 1.3* | 1.9 | 0.8 | 4.8
